Screening data: PubChem, National Center for Advancing Translational Sciences (NCATS)
Pol iota inh: blocks human DNA polymerase iota activity; Pol iota fluorescent replication assay, 10 min; Q9UNA4; 390,000 tested, 1% active; Potency, µM (titrated, usually from 115 µM), actives largely listed as inhibitors
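Fluorescent replication assay read twice, at 0 min and 10 min after adding 50 nM (final) substrate. Enzyme (10 nM) and compounds were first incubated 15 min at room temperature; enzyme-free buffer wells were negative controls.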
WRN inhibitor: blocks human WRN helicase; Potency, µM (highest dose often 114 µM), hits mostly inhibitors; 360,000 tested, 0.46% active; WRN helicase unwinding, fluorescent forked duplex, kinetic; Q14191; further: nearly all actives have a fitted effect of over 55% in size
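Kinetic fluorescence helicase assay: unwinding of a quenched forked DNA duplex (100 nM final) with 2 mM ATP final raises red fluorescence (525/598 nm). Compounds sat 15 min at room temperature with 20 nM WRN beforehand.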
POLH inh: DNA polymerase eta (human) inhibition; Q9Y253; recombinant Pol eta, fluorescent DNA replication assay; Potency, µM (top dose mostly 114 µM), most hits filed as inhibitors; 390,000 tested, 1.2% active
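Fluorescent replication assay: 50 nM final substrate added after a 15 min room-temperature compound preincubation with 10 nM enzyme. Signal taken at 0 min and again at 10 min.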
FEN1 inh: human FEN1 inhibition; P39748; Recombinant FEN1 flap cleavage, fluorescence, 15 min; Potency, µM (titrated, usually from 114 µM), actives largely listed as inhibitors; 390,000 tested, 0.35% active; AID 588795; further: nearly all actives have a fitted effect of over 65% in size
Target sequence (P39748 whole entry, looked up): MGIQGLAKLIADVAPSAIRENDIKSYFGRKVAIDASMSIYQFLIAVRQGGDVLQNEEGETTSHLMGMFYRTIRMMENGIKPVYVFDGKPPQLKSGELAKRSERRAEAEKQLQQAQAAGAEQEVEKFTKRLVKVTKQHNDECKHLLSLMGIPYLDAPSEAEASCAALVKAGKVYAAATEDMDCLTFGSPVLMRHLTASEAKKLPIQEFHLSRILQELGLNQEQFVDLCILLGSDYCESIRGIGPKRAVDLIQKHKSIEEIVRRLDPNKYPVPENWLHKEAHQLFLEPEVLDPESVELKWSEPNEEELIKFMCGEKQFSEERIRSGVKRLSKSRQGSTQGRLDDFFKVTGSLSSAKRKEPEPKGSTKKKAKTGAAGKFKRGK
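Read-out was taken twice, immediately and after 15 min, following addition of 50 nM substrate to 10 nM FEN1 that had sat with test compound for 15 min at room temperature. Curves came from a four-parameter Hill model.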
POLB inh: blocks human DNA polymerase beta activity; P06746; Pol beta primer extension/strand displacement, fluorescence kinetic; Potency, µM (titrated, usually from 114 µM), hits mostly inhibitors; 340,000 tested, 1.3% active; AID 485314
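Kinetic readout of DNA synthesis with strand displacement by Pol beta. Compound and 10 nM enzyme sit 15 min at room temperature; 50 nM substrate starts the reaction, read immediately and at 10 min.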
Pol kappa inh: DNA polymerase kappa (human) inhibition; Q9UBT6; 400,000 tested, 0.53% active; Potency, µM (series often up to 107 µM), usual class: inhibitors; purified Pol kappa, fluorescent DNA synthesis assay, 10 min
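10 nM Pol kappa preincubated 15 min at room temperature with compounds, then reaction started with substrate at 50 nM final. Fluorescence read kinetically at 0 and 10 min; buffer-only wells served as negative control.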
Each line names hits and unclear results; the compound was inactive in the other large screens. Rows were chosen to be rich in hits. Some 2.4% of all compounds tested hit in one or more screens of this group. The call rests on the fitted dose curve; in most records, active means well fitted curve in the direction sought with a large enough effect; inconclusive means small, poorly fitted or top-dose-only effect, or another doubt; inactive means no such curve, though single readings can be large; an effect the other way counts as inactive or inconclusive.

COc1ccc(S(=O)(=O)N(CC(=O)NCc2ccco2)c2ccccc2OC)cc1	Pol iota inh 50µM, POLH inh inconclusive, POLB inh inconclusive, Pol kappa inh inconclusive
CCN(CC)/[N+]([O-])=N/OCOC(=O)C(C)c1ccc2cc(OC(C)=O)ccc2c1 (configuration not stated)	none (no result: WRN inhibitor, POLH inh, POLB inh)
O=C(CNC(=O)C1CCCCC1)OCC(=O)c1ccc(-c2ccccc2)cc1	none (no result: WRN inhibitor, POLH inh, POLB inh)
Cc1ccc(/C=C2/SC(=O)NC2=S)o1	Pol iota inh 7.1µM, WRN inhibitor 40µM, POLH inh 8.9µM, FEN1 inh 40µM, POLB inh 20µM, Pol kappa inh 18µM
CC(=O)N1CCC(N(Cc2ccc(C)o2)C(=O)Nc2cccc(C(F)(F)F)c2)CC1	none (no result: WRN inhibitor)
CS(=O)(=O)N1Cc2ccccc2CC1C(=O)OCC(=O)Nc1ccc2ccccc2c1 (configuration not stated)	Pol iota inh inconclusive, POLH inh inconclusive, POLB inh 3.16µM, Pol kappa inh inconclusive
O=C(Cn1c(SCCOc2ccc(Cl)cc2)nc2ccccc21)N1CCCCC1	none (no result: WRN inhibitor)
CCC(C(=O)O)n1c2ccccc2c2cn[nH]c(=O)c21 (configuration not stated)	POLH inh inconclusive, POLB inh 22.4µM
Cc1c(C(=O)OCC(C)C)[nH]c2c1C(=O)CC(c1ccco1)C2 (configuration not stated)	Pol iota inh inconclusive, POLH inh 32µM, POLB inh 25µM
CCc1ccccc1NS(=O)(=O)c1ccc2[nH]cc(C(=O)NCc3ccco3)c(=O)c2c1	none
O=C(O)CN1C(=O)c2ccc(Oc3ccc4c(c3)C(=O)N(CC(=O)O)C4=O)cc2C1=O	POLH inh 31.6µM
Cc1cccc(S(=O)(=O)c2c(N)n(Cc3ccco3)c3nc4ccccc4nc23)c1	Pol iota inh inconclusive, WRN inhibitor inconclusive, POLH inh inconclusive
N#CC1=C(S)N(c2ccccc2)C(c2ccc(-c3cc(Cl)ccc3Cl)o2)NC1=O (configuration not stated)	POLB inh 32µM
Oc1c(C(c2ccccc2)N2CCOCC2)sc2nc(-c3ccco3)nn12 (configuration not stated)	none (no result: WRN inhibitor)
COc1ccc(C(=O)N[C@H](C(=O)Nc2sccc2C(N)=O)C(C)C)cc1	none
COc1cc(/C=N/Nc2nn3cnnc3c3ccccc23)ccc1O	Pol iota inh inconclusive, WRN inhibitor inconclusive, POLH inh inconclusive, FEN1 inh inconclusive, POLB inh 50.1µM
CCn1c(C)nc2cc(C(=O)N/N=C/c3ccc(O)c(O)c3O)ccc21	Pol iota inh inconclusive, WRN inhibitor 18µM, POLH inh 5µM, FEN1 inh inconclusive, POLB inh 1.6µM, Pol kappa inh 10µM
CN=c1sc2c(n1C)C(=O)c1ccccc1C2=O	Pol iota inh inconclusive, POLH inh 79µM (no result: POLB inh)
CCOC(=O)c1c2c([nH]c(=S)c1C#N)CCCC2	Pol iota inh inconclusive, POLH inh 79.4µM, POLB inh inconclusive
C=C1N[C@]2(C(=O)COC(C)=O)[C@@H](C[C@H]3[C@@H]4CCC5=CC(=O)C=C[C@]5(C)[C@H]4[C@@H](O)C[C@@]32C)O1	none (no result: Pol iota inh, WRN inhibitor, POLH inh, FEN1 inh, POLB inh)
Cc1ccc2[nH]c(CSc3nnc(NC(=O)c4ccc(Cl)cc4)s3)cc(=O)c2c1	none (no result: WRN inhibitor)
Cc1ccccc1N1CC(C(=O)Nc2nnc(SCc3ccccn3)s2)CC1=O (configuration not stated)	Pol iota inh inconclusive, POLH inh 50µM, POLB inh 79µM
S=c1[nH]nc(-c2cc(-c3ccccc3)n[nH]2)n1/N=C/c1ccccc1	none
O=C(O)CCCC/C=C(\c1ccccc1)c1cccnc1	none (no result: Pol iota inh, WRN inhibitor, POLH inh, FEN1 inh, POLB inh)
Cc1ccc(-c2cc(C(=O)NN3CCOCC3)c3cc(Br)ccc3n2)o1	POLB inh inconclusive
CCC(C)CC(C)CC(C)C(=O)/C=C(/O)C(C)CC(C)C/C=C/C(C)C(O)C(C)C(O)CC1CCC(C)(C)O1 (configuration not stated)	none (no result: Pol iota inh, WRN inhibitor, POLH inh, FEN1 inh, POLB inh)
COc1ccc(/C=c2\sc3nc(-c4ccccc4OC)nn3c2=O)c(OC)c1	POLH inh inconclusive
Cc1c(C(=O)OCC2CCCO2)[nH]c2c1C(=O)CC(c1ccco1)C2 (configuration not stated)	Pol iota inh inconclusive, WRN inhibitor 40µM, POLH inh 3.2µM, FEN1 inh inconclusive, POLB inh 10µM, Pol kappa inh 28µM
CCOc1ccc(CCNC(=O)c2cc3cc4ccc(OC)cc4nc3s2)cc1OCC	none (no result: WRN inhibitor)
OCc1ccccc1SSc1ccccc1CO	Pol iota inh inconclusive, WRN inhibitor 14µM, FEN1 inh inconclusive (no result: POLB inh)
Oc1ccccc1Oc1ncc(Br)c(N2CCOCC2)n1	none
CCn1c(SCC(=O)Nc2ccc3c(c2)c2ccccc2n3CC)nnc1-c1ccco1	Pol iota inh inconclusive, POLH inh 25.1µM, FEN1 inh 50.1µM, Pol kappa inh 35.5µM
Cc1cc(C)cc(NS(=O)(=O)c2ccc3[nH]cc(C(=O)N4CCc5ccccc54)c(=O)c3c2)c1	Pol iota inh inconclusive, POLH inh inconclusive
Cc1cc(NC(=O)COc2cccc3cccnc23)no1	POLB inh 31.6µM (no result: Pol iota inh, WRN inhibitor, POLH inh, FEN1 inh, Pol kappa inh)
CCOc1cc(N2CCOCC2)c(OCC)cc1NC(=O)c1cc(S(=O)(=O)N2CCOCC2)ccc1Cl	none (no result: POLB inh)
COc1ccc(C(=O)Nc2ccc(NC(=O)c3ccco3)cc2)cc1	none
CCN(CC)CCCN1C=C2C(=O)C(C)(OC(=O)CCC(=O)OC)C(=O)C(Br)=C2C=C1c1ccc(OC)cc1 (configuration not stated)	Pol iota inh inconclusive, POLH inh 39.8µM, FEN1 inh inconclusive, Pol kappa inh inconclusive (no result: POLB inh)
COc1cc2c(cc1OC)CN(C(=O)Cn1ccccc1=O)CC2	Pol iota inh inconclusive, POLH inh 35.5µM, POLB inh 79.4µM
Cc1ccnc2ccc(I)cc12	none (no result: WRN inhibitor, POLH inh, POLB inh)
CCc1cccc(NC(=O)COC(=O)c2ccccc2OCc2ccccc2Br)c1	none (no result: WRN inhibitor, POLH inh, POLB inh)
Cc1cccc(N2CC(C(=O)Nc3nnc(SCC(=O)Nc4nccs4)s3)CC2=O)c1 (configuration not stated)	POLH inh inconclusive, POLB inh inconclusive
COc1ccc(-[n+]2c(C)cc(/C=C3\Sc4ccccc4N3C)cc2C)cc1	WRN inhibitor inconclusive, FEN1 inh 22µM, POLB inh 35µM
Cc1cc(NC(=O)Cn2c(=O)oc3cc(S(=O)(=O)N4CCCC4)ccc32)ccc1Br	POLB inh 13µM (no result: WRN inhibitor)
O=C(O)c1ccc(-c2nc(-c3ccc(Cl)c(Cl)c3)cs2)cc1	none
C#CCOCCOCCOCCNc1nc(N2CCN(C(=O)CCCCCCCCCCNC(=O)[C@H](CCCCN)n3cc(C[C@@H](C)CC)nn3)CC2)nc(N2CCN(C(=O)CCCCCCCCCCNC(=O)[C@H](CCCCN)n3cc(C[C@@H](C)CC)nn3)CC2)n1	WRN inhibitor 50.1µM, POLH inh 79.4µM, FEN1 inh 22.4µM (no result: POLB inh)
